Screening results (PubChem BioAssay)
In the library only some 6% were active in any assay of this set; here they are far more common.
DRD3 agonist: qHTS of D3 Dopamine Receptor Agonist: qHTS. D(3) dopamine receptor (Homo sapiens), P35462. D3R DiscoveRx beta-arrestin cells, luminescence, 90 min. max activation, %. 0.58% of 410,000 active; in the data active means max activation above about 30%
Target sequence (P35462 whole entry, looked up): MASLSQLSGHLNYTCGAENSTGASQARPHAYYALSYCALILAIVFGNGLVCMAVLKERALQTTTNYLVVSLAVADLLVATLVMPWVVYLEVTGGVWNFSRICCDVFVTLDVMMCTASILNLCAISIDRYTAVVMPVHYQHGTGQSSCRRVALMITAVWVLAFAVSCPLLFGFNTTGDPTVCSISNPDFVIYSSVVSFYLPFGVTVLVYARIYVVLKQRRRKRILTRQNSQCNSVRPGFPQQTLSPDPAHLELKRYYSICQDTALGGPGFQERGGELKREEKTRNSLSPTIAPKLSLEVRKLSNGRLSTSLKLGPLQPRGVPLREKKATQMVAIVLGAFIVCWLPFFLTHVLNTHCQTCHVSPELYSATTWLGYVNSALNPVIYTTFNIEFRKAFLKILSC
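Agonist mode: compounds and dopamine controls were applied to plated cells for 90 min at 37 degrees C after an overnight attachment at 1500 cells/well. Luminescent read-out followed 30 - 60 minutes at room temperature with DiscoveRx detection reagent.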
D1 ag: Allosteric Agonists of the Human D1 Dopamine Receptor: qHTS. D(1A) dopamine receptor (Homo sapiens), P21728. HEK293 T-REx D1 cells, calcium flux, agonist mode. activation, % at 2 µM. 1% of 360,000 active. AID 504660, 2011; in the data active means activation above about 30%
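Inducible HEK293 T-REx D1 cells, force-coupled to calcium signalling, were plated at 4000 cells/well with tetracycline and held overnight at 30 C. After no-wash calcium dye loading, compound-evoked calcium rise over 180 s flagged agonists.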
DRD3 antagonist: qHTS of D3 Dopamine Receptor Antagonist: qHTS. D3R cells, DiscoveRx beta-arrestin luminescence, antagonist mode; active compounds read low. D(3) dopamine receptor (Homo sapiens), P35462. 2.5% of 360,000 active. max response, negative = inhibition, %; in the data active means max response below about -50%
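Cells plated overnight at 1500 cells/well, then exposed to library compounds with dopamine controls for 90 minutes at 37 degrees C. DiscoveRx reagent added for 30–60 minutes at room temperature; luminescence read, quantitative HTS format.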
D1 PAM: Potentiators of Human D1 Dopamine Receptor: qHTS. potentiation, % at 10 µM. HEK293 TREx D1 cells, calcium flux, dopamine EC20 potentiation. 0.036% of 360,000 active; in the data active means potentiation above about 30%
D1 antagonist: Antagonist of Human D 1 Dopamine Receptor: qHTS; D(1A) dopamine receptor (Homo sapiens), P21728; activity change, negative = inhibition, % at 10 µM; HEK293 TREx D1 cells, calcium flux, dopamine EC80; active compounds read low; 3.2% of 360,000 active; in the data active means activity change below about -30%
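Inducible Hek293 Trex D1 cells (tetracycline, overnight, 30 C). Calcium dye 30–90 min RT. Antagonist mode: EC80 dopamine added after 180 s compound read.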
Hits are given with their value; . = inactive; ? = inconclusive; / = not tested or not shown.

SMILES	DRD3 agonist	D1 ag	DRD3 antagonist	D1 PAM	D1 antagonist
CCOCCn1c(=NC(=O)c2ccc3c(c2)OCCO3)sc2cc(OCC)ccc21	.	.	/	.	-30.8
N#Cc1nc(-c2ccc(F)cc2)oc1NCCCn1ccnc1	/	.	/	.	.
COC(=O)/C=C1\SC(=Nc2ccc(Cl)c(Cl)c2)NC1=O	.	.	.	.	.
Cc1ccc(S(=O)(=O)Nc2ccccc2C(=O)N2CCCCCC2)cc1	.	.	.	.	.
CC(C)(C)C1CCC(N2CCN(c3ccccc3)CC2)CC1 (configuration not stated)	.	.	-53.3	.	.
Cc1[nH]cc(Br)c(=O)c1Oc1ncc(C(F)(F)F)cc1Cl	.	.	.	.	-35.4
O=C(NCc1ccccc1Cl)c1ccc(NC(=O)N2CCCCc3ccccc32)cc1	.	.	/	.	.
C[C@H](NC(=O)c1[nH]cnc1C(=O)Nc1ccc(CNC(=O)OC(C)(C)C)cc1)C(=O)OC(C)(C)C	39.2	.	.	.	.
Cc1ccc(C(C)C)cc1-n1nnc(-c2cccc(Cc3ccc4ccccc4c3)c2)c1C(C)O (configuration not stated)	.	/	.	/	/
Cc1ccc(CNC(=O)C2CCCN2S(=O)(=O)c2ccc(F)cc2)cc1 (configuration not stated)	.	.	.	.	.
Cn1c(=O)c2c(ncn2Cc2ccccc2)n(C)c1=O	.	.	.	.	.
Cc1ccc(S(=O)(=O)NCc2ccc(C(=O)NC3CC3)cc2)cc1	.	.	.	.	.
Clc1ccc(OCCCCN2CCc3ccccc3C2)cc1	.	.	-114.3	.	.
CCOC(=O)N1CCN(CC(=O)Nc2nc3ccc(OC)cc3s2)CC1	.	.	.	.	.
Cc1ccc(C2C(C(=O)c3ccco3)=C(O)C(=O)N2c2ncccn2)cc1 (configuration not stated)	.	.	.	.	.
Cc1cccc(-n2c(C)cc(/C=C3\NC(=O)NC3=O)c2C)c1	.	.	.	.	-40.4
CCCCCOc1ccc(Br)cc1CSC(=N)N	.	30	.	.	.
Cc1cc(C)c2c(=O)[nH]c(SCC(=O)NCc3ccccc3)nc2n1	.	.	.	.	.
COC(=O)c1[nH]c2ccccc2c1NC(=O)CN1CCN(c2cccc(Cl)c2)CC1	.	.	.	.	.
CCCCOC(=O)C[N+](C)(C)CCOC1CC2CCC1(C)C2(C)C (configuration not stated)	.	.	.	.	.
COc1ccc2nc(NC(=O)c3nc(S(=O)(=O)Cc4ccccc4)ncc3Cl)sc2c1	.	.	/	.	.
Cc1ccccc1OCCC(=O)Nc1ccc(S(=O)(=O)N2CCCC2)cc1	.	/	-86.6	/	/
Cc1csc(NC(=O)c2ccc(Cn3nc(C)c(Br)c3C)o2)n1	.	.	.	.	.
Cc1cc(Nc2cccc(C(F)(F)F)c2)nc2ccc(NC(=O)c3cccnc3)cc12	.	.	/	.	.
Cc1ccc(CN2C(=O)N(c3ccc(F)cc3)C(=O)C2CC(=O)Nc2ccc(Cl)cc2)cc1 (configuration not stated)	.	.	/	.	.
SMILES	DRD3 agonist	D1 ag	DRD3 antagonist	D1 PAM	D1 antagonist
O=S(=O)(NCc1nc2cccnc2n1Cc1ccc(F)cc1)c1ccc(Cl)s1	.	.	/	.	.
CNCc1ccccc1Sc1ccc(OC)cc1	.	.	?	.	.
Cn1nc(C(=O)NCc2cccs2)c2ccccc2c1=O	.	.	.	.	-41
O=[N+]([O-])c1ccccc1CN1CCN(Cc2c[nH]c3ccccc23)CC1	.	.	?	.	-30
COC(=O)c1ccccc1NC(=O)CSc1nc(-c2ccccc2)cc(C(F)(F)F)n1	.	.	/	.	-42
Cc1ccccc1OCC(=O)OCC(=O)Nc1cc(S(=O)(=O)N2CCCCC2)ccc1Cl	.	.	.	.	-96.3
CC(C)NC(=O)c1ccccc1NS(=O)(=O)c1ccc(Br)s1	.	.	.	.	.
Cc1ccc(C)c(N2CCN(S(=O)(=O)c3ccc4[nH]c(=O)ccc4c3)CC2)c1	.	.	.	.	.
COc1ccc(NC(=O)c2ccc(CN3CCc4ccccc4C3)cc2)c(OC)c1	.	.	-101	.	-35
COc1ccccc1C(=O)N1CCC(N2CCN(c3ccccc3OC)CC2)CC1	.	.	-64.8	.	.
Cc1cccc(NC(=O)c2ccc(CN3CCc4ccccc4C3)cc2)c1C	.	.	-78	.	/
COc1ccc(OCCNS(=O)(=O)c2ccc3oc4ccccc4c3c2)cc1	.	.	.	.	.
Cc1ccc(OCC(O)CN2CCN(CC(O)COc3ccc(C)cc3)CC2)cc1 (configuration not stated)	.	.	?	.	.
CC(C)c1ccccc1NC(=O)CSc1nnc(COc2ccccc2Cl)o1	.	38	/	.	.
Cc1ccn2c(Nc3c(C)cccc3C)c(-c3ccc(Cl)s3)nc2c1	.	33.7	/	.	.
O=C(C1CC(Cl)CN1S(=O)(=O)c1ccc(Cl)cc1)N1CCOCC1 (configuration not stated)	.	.	.	.	-36
O=C(C1CC(c2ccccc2O)=NO1)N1CCc2ccccc2C1 (configuration not stated)	.	.	-95	.	.
Cc1ccc(F)c(S(=O)(=O)NC(=O)C2(C)CCN2C(=O)C/C=C/c2ccccc2)c1 (configuration not stated)	.	/	.	/	/
CCOc1ccc(C(C)NC(=S)NCc2ccc(F)cc2)cc1 (configuration not stated)	.	59	.	.	.
NC(=O)N/N=C/c1coc2ccc3ccccc3c2c1=O	.	.	.	.	-71.3
Cc1cc(Cl)ccc1OCC(=O)Nc1c(Cl)ccc2nsnc12	.	.	/	.	.
COC(=O)c1ccc(CSCc2ccc(C#N)cc2)cc1	/	.	/	.	-35.1
COc1ccccc1CNCCS(=O)(=O)NCc1ccccc1OC	.	/	?	/	/
